Consider seven compounds from PubChem BioAssay (Tox21).

Values without a mark were called inactive. Inconclusive results are not listed. Active and inactive are the calls of the source. Unless noted, calls follow the shape of the dose curve; as a rule, active = well fitted curve in the direction sought with a large enough effect in the repeat runs; inconclusive = weak or mixed curves; inactive = no such curve, though single readings can be large; an effect the other way counts as inactive or inconclusive.

Experiment [1] can be described thus: qHTS assay for small molecule agonists of the p53 signaling pathway (AID 651631; calls by dose curve; also: nearly all actives have a fitted effect of over 15% in size). The essentials:
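Beta-lactamase reporter activity under p53 response elements was quantified in HCT-116 cells by FRET fluorescence, following 16 h incubation with test compounds at 37 °C and 2 h substrate development at room temperature.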
(In general: Quantitative high-throughput screening tests each substance at several concentrations.)

Experiment [2] can be described thus: qHTS assay for small molecules that induce genotoxicity in human embryonic kidney cells expressing luciferase-tagged ATAD5 (AID 651632). Also: nearly all actives have a fitted effect of over 15% in size. The essentials: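 Concentration-response screen for ATAD5 upregulation in HEK293T luciferase reporter cells; 16 hr treatment at 37C, then luminescence after 30 min with Amplite at room temperature.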
Experiment [3] in a line: qHTS assay for small molecule agonists of the p53 signaling pathway - cell viability (AID 651633; calls by dose curve;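 also: p53RE-bla HCT reporter cells with a stable beta-lactamase p53 reporter; nearly all actives have a fitted effect of over 30% in size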). The essentials:
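Viability counter-read: CellTiter-Glo luminescence (30 min, room temperature) in the same p53RE-bla plates. These plates had been exposed to compounds for 16 h at 37 C.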

Experiment [4] in a line: qHTS assay for small molecules that induce genotoxicity in human embryonic kidney cells expressing luciferase-tagged ATAD5 - cell viability (AID 651634; calls by dose curve; also: nearly all actives have a fitted effect of over 25% in size). The essentials: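 15.5 hr compound or vehicle exposure of HEK293T cells expressing luciferase-tagged ATAD5 at 37C; live-cell protease activity is read by fluorescence after 30 min of CellTiter-Fluor.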
Experiment [5] in a line: qHTS assay for small molecule disruptors of the mitochondrial membrane potential - cell viability (AID 720634; calls by dose curve;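 also: human HepG2 liver cancer cells; nearly all actives have a fitted effect of over 20% in size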). The essentials: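 In this qHTS format, HepG2 cells plated overnight were pinned with compound, incubated 1 hr, and assayed for ATP luminescence with CellTiter-Glo after m-MPI dye addition.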
Experiment [6] can be described thus: qHTS assay to test for compound auto fluorescence at 590 nm (red) in HepG2 cells (AID 720674). In a few lines: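 Red autofluorescence (Ex/Em 540/590 nm, Rose Bengal sodium equivalents) was measured in HepG2 cells, 2,000 per well in MEM plus 10% FBS, plated overnight at 37 C. Readings were taken 1 hr after adding 23 nL compound or DMSO, at 37 C and 5% CO2.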
A short description of experiment [7]: qHTS assay to test for compound auto fluorescence at 535 nm (green) in HepG2 cells (AID 720675).
A short description of experiment [8]: qHTS assay to test for compound auto fluorescence at 460 nm (blue) in HEK293 cells (AID 720678). The essentials: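 HEK293, 2,000 cells/well, 10% dialyzed FBS; attach 4-5 hr 37C; pin compound or DMSO; o/n 37C/5% CO2; fluorescence 405/460 nm; triamterene-equivalent units.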
Experiment [9] is described as follows: qHTS assay to test for compound auto fluorescence at 590 nm (red) in HEK293 cells (AID 720679). The essentials:
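Intensity at 540nm excitation and 590nm emission is reported as Rose Bengal sodium-equivalent autofluorescence. Measurements followed overnight exposure (37C, 5% CO2) of HEK293 cells, 2,000 per well, to 23 nL compound.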

A short description of experiment [10]: qHTS assay to test for compound auto fluorescence at 535 nm (green) in HEK293 cells (AID 720680).
Experiment [11] is described as follows: qHTS assay to test for compound auto fluorescence at 460 nm (blue) in HEK293 cell free culture (AID 720681). The essentials:
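Blue fluorescence (Ex 405/Em 460 nm, triamterene-equivalent) was read immediately after pin transfer of compound or DMSO into medium (DMEM, 10% FBS) without cells.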

Experiment [12] can be described thus: qHTS assay to test for compound auto fluorescence at 535 nm (green) in HEK293 cell free culture (AID 720682). The essentials:
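Each library compound, or DMSO control, is added by pintool to medium alone, comprising DMEM and 10% FBS. Emission at 535 nm following 485 nm excitation is quantified against fluorescein.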

Experiment [13] can be described thus: qHTS assay to test for compound auto fluorescence at 590 nm (red) in HEK293 cell free culture (AID 720683). In a few lines:
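Red-channel autofluorescence of compounds in culture medium (DMEM, 10% FBS), no cells, measured at 540/590 nm. Rose Bengal sodium is the reference fluorophore for equivalence.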

The nature of experiment [14]: qHTS assay to test for compound auto fluorescence at 590 nm (red) in HepG2 cell free culture (AID 720684). The essentials:
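Cell-free; medium MEM + 10% FBS; compound or DMSO added by pintool; read Ex 540/Em 590 nm; Rose Bengal sodium as red reference fluorophore.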

Experiment [15] is described as follows: qHTS assay to test for compound auto fluorescence at 460 nm (blue) in HepG2 cell free culture (AID 720685). The essentials: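 Cell-free plates of MEM plus 10% FBS received 23 nL compound or DMSO vehicle; blue-channel (405/460 nm) intensity scored against triamterene as reference fluorophore.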
The nature of experiment [16]: qHTS assay to test for compound auto fluorescence at 535 nm (green) in HepG2 cell free culture (AID 720686).
A short description of experiment [17]: qHTS assay to test for compound auto fluorescence at 460 nm (blue) in HepG2 cells (AID 720687). The essentials: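 Blue-channel autofluorescence (Ex/Em 405/460 nm, triamterene-equivalent) was measured after 1 hr compound exposure at 37 C, 5% CO2. Cells were HepG2, plated overnight at 37 C in MEM plus 10% FBS.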
Experiment [18] addresses Glucocorticoid receptor (Homo sapiens) (UniProt P04150). Nature of the experiment: qHTS assay to identify small molecule agonists of the glucocorticoid receptor (GR) signaling pathway (AID 720691; active = well fitted activation curve with a large enough effect in the signal ratio in the repeat runs, not every such curve was filed as active; the % refers to the signal ratio). Conditions: GR-bla HeLa, beta-lactamase reporter ratio, 18 h; activation: at 62.4 µM (top of the series) unless noted. The essentials: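 Measures GR pathway activation through a GRE-beta-lactamase reporter stably integrated in HeLa cells, with 18 h compound treatment at 37 C and fluorescence detection using a FRET substrate.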

The target is the same in experiment [19]. Nature of the experiment: qHTS assay to identify small molecule antagonists of the glucocorticoid receptor (GR) signaling pathway (AID 720692; active = well fitted inhibition curve with a large enough effect in the signal ratio in the repeat runs, not every such curve was filed as active; the % refers to the signal ratio). In a few lines: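 Tox21 10K library screened in concentration-response for blockade of dexamethasone (5 nM final)-induced GRE-bla reporter activity in HeLa cells; 18 h treatment, fluorescence read.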
Experiment [20] can be described thus: qHTS assay for small molecule disruptors of the mitochondrial membrane potential (AID 720635). Also: potency is read from the fitted curve at half-maximal effect. In a few lines:
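Mitochondrial membrane potential tracked with Mito-MPS dye, red aggregates (ex 540/em 590 nm) against green monomers (ex 490/em 535 nm). Compound treatment 1 hr at 37C, dye 30 min in HepG2.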

Glucocorticoid receptor (Homo sapiens), sequence (P04150 whole entry, looked up): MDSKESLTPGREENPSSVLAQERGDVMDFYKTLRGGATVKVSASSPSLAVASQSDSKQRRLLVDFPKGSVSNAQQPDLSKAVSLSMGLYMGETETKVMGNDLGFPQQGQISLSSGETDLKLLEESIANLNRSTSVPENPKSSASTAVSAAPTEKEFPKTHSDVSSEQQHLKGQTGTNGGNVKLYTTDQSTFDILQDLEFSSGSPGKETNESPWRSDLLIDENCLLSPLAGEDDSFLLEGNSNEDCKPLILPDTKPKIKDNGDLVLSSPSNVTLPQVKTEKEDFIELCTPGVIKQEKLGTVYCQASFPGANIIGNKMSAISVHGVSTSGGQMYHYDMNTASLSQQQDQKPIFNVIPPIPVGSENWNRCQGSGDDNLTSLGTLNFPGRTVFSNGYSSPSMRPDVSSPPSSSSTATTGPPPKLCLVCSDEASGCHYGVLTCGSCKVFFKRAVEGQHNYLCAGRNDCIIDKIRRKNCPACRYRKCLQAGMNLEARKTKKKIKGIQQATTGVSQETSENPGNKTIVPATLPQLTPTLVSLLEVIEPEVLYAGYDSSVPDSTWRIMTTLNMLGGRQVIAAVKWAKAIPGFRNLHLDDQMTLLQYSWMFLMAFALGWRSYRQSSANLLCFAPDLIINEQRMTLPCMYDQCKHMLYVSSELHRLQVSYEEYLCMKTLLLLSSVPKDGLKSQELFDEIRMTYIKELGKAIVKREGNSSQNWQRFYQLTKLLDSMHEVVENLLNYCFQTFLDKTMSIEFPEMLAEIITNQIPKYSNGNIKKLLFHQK

On to `COS(=O)(=O)C(F)(F)F`, for which the Potency result in [1], in experiment [2], in experiment [3], in [4], in experiment [5] and in experiment [6] was “inactive” each time. For the same compound, the Potency result in experiment [7], in experiment [9], in [13], in experiment [14], in [16] and in [18] was “inactive” in each case. For the same compound, the Potency entry in [19] is “inactive”. Moreover, the call in [8], in experiment [10], in experiment [11], in experiment [12], in experiment [15] and in experiment [17] was inactive.

On to `Nc1cccc([N+](=O)[O-])c1`, for which the Potency entry in experiment [1], in [2], in experiment [3], in experiment [4], in experiment [5] and in experiment [6] was “inactive” in each case. Also, the Potency result in [7], in experiment [14], in experiment [16] and in [18] was “inactive” each time. Also, the call in experiment [8], in [10], in experiment [11], in experiment [12], in experiment [15] and in experiment [17] was inactive.

With `CC/C=C\CCOC(=O)CC`, the Potency entry in [1], in experiment [2], in [3], in experiment [4], in [5] and in experiment [7] was “inactive” each time. The Potency entry in experiment [9], in experiment [13], in experiment [14] and in experiment [16] was “inactive” each time. In addition, the call in experiment [8], in [10], in experiment [11], in experiment [12], in experiment [15] and in experiment [17] was inactive.

On to `CCOC(=O)Cc1cccc2ccccc12`, for which the Potency result in [1], in [2], in [3], in experiment [4], in experiment [5] and in experiment [6] was “inactive” throughout. The Potency entry in experiment [7], in experiment [9], in experiment [14], in [16], in [18] and in experiment [19] was “inactive” in each case. Besides, the outcome in experiment [8], in experiment [10], in experiment [11], in experiment [12], in experiment [15] and in [17] was inactive.

Regarding `O=S(=O)(Oc1ccc(Cl)cc1)c1ccccc1`, the Potency entry in experiment [1], in experiment [2], in experiment [3], in [4], in experiment [6] and in experiment [7] was “inactive” throughout. Besides, the Potency result in experiment [9], in experiment [13], in [14], in [18] and in experiment [19] was “inactive” in each case. In addition, the Potency in experiment [20] was 19.3 µM (active). The compound was classed as inactive in experiment [8], in [10], in experiment [11], in experiment [12], in experiment [15] and in experiment [17].

Turning to `O=P(O)(OCc1ccccc1)OCc1ccccc1`, the Potency result in experiment [1], in experiment [2], in experiment [3], in [4], in [5] and in [6] was “inactive” each time. The Potency entry in experiment [7], in [9], in [14] and in [16] was “inactive” throughout. The call in [8], in experiment [10], in experiment [11], in [12], in experiment [15] and in experiment [17] was inactive.

Take `CC1(c2ccccc2)OC(C(=O)O)=CC1=O` (centres undefined): the Potency entry in experiment [1], in experiment [2], in experiment [3], in experiment [4], in experiment [5] and in experiment [6] was “inactive” each time. Also, the Potency entry in [7], in experiment [9], in [14] and in [16] was “inactive” in each case. For the same compound, the outcome in experiment [8], in [10], in [11], in [12], in experiment [15] and in [17] was inactive.
